Reference: publication PMC7862700, “An all-to-all approach to the identification of sequence-specific readers for epigenetic DNA modifications on cytosine”

Key:
Assay in all cases: DAPPL (digital affinity profiling via proximity ligation, sequencing); 10 mM Tris-HCl pH 7.5, 50 mM NaCl, 1 mM DTT, 4% glycerol, room temperature, 30 min; GST-TFs on glutathione beads, 16-mer random dsDNA library, 0.1% formaldehyde crosslink after washing; high values mean tight binding
[1] = target: T1, FEV (Homo sapiens, UniProt Q99581 1-238); details: protein: recombinant; tags: N-terminal GST; dsDNA, one strand shown
T1 sequence: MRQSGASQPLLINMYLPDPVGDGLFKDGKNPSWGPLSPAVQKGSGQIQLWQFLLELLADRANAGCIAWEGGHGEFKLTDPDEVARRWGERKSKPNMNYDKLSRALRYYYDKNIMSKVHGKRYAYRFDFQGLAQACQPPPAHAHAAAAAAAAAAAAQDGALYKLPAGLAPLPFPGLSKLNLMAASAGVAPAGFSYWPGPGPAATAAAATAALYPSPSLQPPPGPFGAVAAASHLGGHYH
How it was run: (§1)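 Binding signal is each hexamer's read frequency for a factor divided by its frequency in the tag-only sample. The factors were GST-fused human transcription factors from yeast, captured on glutathione beads, DNA-barcoded and pooled with that sample. Pools were incubated with 200 nmole of a random double-stranded 16-mer DNA library in Tris/NaCl/DTT/glycerol buffer at room temperature for 30 min, then washed, crosslinked with 0.1% formaldehyde, proximity-ligated with BsaI/T4 ligase (1 h, 37 °C), PCR-amplified and sequenced on an Illumina NextSeq500.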

[2] = target: ETV5 (Homo sapiens, UniProt P41161 1-510); details: protein: recombinant; tags: N-terminal GST; dsDNA, one strand shown
Sequence of ETV5 (P41161 whole entry): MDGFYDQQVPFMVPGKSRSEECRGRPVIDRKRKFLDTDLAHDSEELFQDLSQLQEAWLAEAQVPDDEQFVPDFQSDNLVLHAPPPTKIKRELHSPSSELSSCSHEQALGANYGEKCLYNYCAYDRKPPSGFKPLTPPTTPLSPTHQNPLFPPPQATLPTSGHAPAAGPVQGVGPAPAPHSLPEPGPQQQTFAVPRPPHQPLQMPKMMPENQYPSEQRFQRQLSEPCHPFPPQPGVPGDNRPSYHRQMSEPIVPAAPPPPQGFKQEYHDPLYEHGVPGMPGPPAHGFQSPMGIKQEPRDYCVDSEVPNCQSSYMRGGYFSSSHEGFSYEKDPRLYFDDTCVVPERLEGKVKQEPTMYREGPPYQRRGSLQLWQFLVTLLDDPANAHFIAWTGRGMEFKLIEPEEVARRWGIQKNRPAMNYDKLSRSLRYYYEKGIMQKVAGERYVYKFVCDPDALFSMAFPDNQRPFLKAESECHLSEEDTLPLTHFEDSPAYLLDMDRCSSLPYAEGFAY
How it was run: as §1

[3] = target: HSF1 (Homo sapiens, UniProt Q00613 1-529); details: protein: recombinant; tags: N-terminal GST; chain copies: 3; dsDNA, one strand shown
Sequence of HSF1 (Q00613 whole entry): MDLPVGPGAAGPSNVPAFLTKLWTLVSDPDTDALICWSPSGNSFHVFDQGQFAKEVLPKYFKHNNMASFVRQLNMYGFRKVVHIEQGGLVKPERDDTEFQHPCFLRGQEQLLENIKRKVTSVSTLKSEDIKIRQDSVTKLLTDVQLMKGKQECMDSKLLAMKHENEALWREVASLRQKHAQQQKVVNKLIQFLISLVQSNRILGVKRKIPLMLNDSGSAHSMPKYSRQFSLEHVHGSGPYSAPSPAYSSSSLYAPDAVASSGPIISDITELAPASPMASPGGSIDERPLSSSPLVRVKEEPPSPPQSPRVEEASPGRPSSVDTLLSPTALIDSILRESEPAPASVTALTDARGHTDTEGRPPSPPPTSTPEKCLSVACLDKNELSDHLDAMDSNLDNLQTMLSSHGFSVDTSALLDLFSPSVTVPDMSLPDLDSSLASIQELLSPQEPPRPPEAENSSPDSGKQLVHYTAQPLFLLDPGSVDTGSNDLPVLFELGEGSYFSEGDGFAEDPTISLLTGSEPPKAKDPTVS
How it was run: as §1

[4] = target: T2, SPIC (Homo sapiens, UniProt Q8N5J4 1-248); details: protein: recombinant; tags: N-terminal GST; dsDNA, one strand shown
T2 sequence: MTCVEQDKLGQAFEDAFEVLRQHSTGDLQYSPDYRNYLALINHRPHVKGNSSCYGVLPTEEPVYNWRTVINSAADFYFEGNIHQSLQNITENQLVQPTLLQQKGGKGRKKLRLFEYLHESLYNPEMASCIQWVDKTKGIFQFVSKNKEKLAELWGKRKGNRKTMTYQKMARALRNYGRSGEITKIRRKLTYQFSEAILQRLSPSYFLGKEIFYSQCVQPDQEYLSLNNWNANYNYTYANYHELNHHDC
How it was run: as §1

[5] = target: ELF4 (Homo sapiens, UniProt Q99607 1-663); details: protein: recombinant; tags: N-terminal GST; dsDNA, one strand shown
Sequence of ELF4 (Q99607 whole entry): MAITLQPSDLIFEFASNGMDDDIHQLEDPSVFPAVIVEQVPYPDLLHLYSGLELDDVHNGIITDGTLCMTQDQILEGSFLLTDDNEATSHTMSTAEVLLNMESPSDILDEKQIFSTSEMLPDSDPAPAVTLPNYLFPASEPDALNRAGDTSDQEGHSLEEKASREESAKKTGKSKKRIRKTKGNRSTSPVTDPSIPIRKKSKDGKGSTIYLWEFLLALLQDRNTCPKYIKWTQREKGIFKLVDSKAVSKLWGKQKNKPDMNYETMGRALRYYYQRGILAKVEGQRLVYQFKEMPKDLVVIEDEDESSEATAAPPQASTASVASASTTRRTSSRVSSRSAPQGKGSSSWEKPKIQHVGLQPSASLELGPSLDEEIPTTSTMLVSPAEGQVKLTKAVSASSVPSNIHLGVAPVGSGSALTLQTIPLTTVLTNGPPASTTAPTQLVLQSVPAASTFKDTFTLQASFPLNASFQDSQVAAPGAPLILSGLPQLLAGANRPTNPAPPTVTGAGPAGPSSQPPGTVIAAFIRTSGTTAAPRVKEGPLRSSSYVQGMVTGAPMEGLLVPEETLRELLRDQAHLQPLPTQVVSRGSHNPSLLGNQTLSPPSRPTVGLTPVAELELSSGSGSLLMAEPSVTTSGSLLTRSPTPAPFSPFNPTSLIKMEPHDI
How it was run: as §1

[6] = target: T3, ELK4 (Homo sapiens, UniProt P28324-2 1-405); details: protein: recombinant; tags: N-terminal GST; dsDNA, one strand shown
T3 sequence: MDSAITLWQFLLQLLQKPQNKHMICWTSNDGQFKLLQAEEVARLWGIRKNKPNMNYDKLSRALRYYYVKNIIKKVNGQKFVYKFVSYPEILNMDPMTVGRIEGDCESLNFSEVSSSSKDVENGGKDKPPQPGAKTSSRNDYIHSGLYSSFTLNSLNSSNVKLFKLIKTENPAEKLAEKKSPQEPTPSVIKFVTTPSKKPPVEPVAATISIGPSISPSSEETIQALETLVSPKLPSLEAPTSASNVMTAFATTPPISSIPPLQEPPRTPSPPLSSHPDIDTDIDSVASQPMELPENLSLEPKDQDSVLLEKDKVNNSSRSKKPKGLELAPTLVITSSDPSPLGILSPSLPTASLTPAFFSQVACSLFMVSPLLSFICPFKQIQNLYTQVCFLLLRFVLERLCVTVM
How it was run: as §1

[7] = target: T4, ETV2 (Homo sapiens, UniProt O00321 1-342); details: protein: recombinant; tags: N-terminal GST; dsDNA, one strand shown
T4 sequence: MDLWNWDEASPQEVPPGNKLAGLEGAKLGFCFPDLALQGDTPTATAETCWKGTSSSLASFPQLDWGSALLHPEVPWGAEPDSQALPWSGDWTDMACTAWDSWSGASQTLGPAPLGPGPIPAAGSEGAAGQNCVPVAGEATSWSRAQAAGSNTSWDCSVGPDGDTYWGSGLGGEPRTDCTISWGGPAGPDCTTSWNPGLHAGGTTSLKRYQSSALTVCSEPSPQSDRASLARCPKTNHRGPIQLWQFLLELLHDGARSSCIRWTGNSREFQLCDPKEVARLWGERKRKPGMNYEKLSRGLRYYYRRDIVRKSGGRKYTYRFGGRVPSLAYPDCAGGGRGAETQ
How it was run: as §1

[8] = target: T5, ELF3 (Homo sapiens, UniProt P78545 1-371); details: protein: recombinant; tags: N-terminal GST; dsDNA, one strand shown
T5 sequence: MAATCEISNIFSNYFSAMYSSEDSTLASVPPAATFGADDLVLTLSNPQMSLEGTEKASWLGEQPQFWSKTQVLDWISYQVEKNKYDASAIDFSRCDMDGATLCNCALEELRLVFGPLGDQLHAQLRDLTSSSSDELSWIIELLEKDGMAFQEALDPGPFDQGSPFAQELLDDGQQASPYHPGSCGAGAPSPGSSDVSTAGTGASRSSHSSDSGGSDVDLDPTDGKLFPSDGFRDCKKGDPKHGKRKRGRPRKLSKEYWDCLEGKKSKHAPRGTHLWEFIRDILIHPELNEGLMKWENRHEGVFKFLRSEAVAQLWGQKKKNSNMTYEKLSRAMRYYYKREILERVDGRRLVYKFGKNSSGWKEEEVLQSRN
How it was run: as §1

[9] = target: CRX (Homo sapiens, UniProt O43186 1-299); details: protein: recombinant; tags: N-terminal GST; dsDNA, one strand shown
Sequence of CRX (O43186 whole entry): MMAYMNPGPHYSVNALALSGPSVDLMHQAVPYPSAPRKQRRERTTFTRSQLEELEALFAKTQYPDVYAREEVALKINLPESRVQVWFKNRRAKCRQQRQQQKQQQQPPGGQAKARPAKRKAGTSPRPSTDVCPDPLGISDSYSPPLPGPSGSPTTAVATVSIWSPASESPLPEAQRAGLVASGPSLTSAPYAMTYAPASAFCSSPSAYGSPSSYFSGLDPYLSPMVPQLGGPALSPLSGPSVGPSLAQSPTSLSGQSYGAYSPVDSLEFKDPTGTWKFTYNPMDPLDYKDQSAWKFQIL
How it was run: as §1

[10] = target: ETV1 (Homo sapiens, UniProt P50549 1-477); details: protein: recombinant; tags: N-terminal GST; dsDNA, one strand shown
Sequence of ETV1 (P50549 whole entry): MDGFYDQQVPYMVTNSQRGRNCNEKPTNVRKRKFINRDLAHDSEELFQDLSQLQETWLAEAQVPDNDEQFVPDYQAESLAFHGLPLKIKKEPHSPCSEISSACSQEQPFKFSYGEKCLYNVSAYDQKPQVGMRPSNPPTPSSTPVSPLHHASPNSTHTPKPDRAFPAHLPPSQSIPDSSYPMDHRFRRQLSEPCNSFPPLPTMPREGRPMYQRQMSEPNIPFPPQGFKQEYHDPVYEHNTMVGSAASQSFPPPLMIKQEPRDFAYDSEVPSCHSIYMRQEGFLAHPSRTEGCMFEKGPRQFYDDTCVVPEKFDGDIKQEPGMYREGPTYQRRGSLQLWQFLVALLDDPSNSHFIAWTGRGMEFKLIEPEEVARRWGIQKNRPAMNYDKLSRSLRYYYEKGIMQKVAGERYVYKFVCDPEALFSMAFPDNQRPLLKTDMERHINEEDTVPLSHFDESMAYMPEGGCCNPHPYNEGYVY
How it was run: as §1

[11] = target: T6, ERF (Homo sapiens, UniProt P50548 1-548); details: protein: recombinant; tags: N-terminal GST; dsDNA, one strand shown
T6 sequence: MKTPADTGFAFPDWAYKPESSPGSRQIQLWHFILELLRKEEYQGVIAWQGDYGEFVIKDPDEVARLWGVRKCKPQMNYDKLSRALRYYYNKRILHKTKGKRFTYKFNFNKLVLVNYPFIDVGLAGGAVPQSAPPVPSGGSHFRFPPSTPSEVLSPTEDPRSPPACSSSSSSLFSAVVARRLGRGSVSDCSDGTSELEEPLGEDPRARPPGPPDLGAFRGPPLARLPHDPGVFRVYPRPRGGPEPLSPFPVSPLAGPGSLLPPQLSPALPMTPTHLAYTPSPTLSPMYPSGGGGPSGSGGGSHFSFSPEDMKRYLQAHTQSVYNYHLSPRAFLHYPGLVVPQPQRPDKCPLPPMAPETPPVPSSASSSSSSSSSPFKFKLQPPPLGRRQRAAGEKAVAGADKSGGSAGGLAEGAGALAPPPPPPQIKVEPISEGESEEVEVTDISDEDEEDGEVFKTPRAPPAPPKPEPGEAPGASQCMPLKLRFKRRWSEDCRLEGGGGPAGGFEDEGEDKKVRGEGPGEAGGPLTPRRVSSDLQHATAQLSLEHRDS
How it was run: as §1

[12] = target: T7, ETV3L (Homo sapiens, UniProt Q6ZN32 1-361); details: protein: recombinant; tags: N-terminal GST; dsDNA, one strand shown
T7 sequence: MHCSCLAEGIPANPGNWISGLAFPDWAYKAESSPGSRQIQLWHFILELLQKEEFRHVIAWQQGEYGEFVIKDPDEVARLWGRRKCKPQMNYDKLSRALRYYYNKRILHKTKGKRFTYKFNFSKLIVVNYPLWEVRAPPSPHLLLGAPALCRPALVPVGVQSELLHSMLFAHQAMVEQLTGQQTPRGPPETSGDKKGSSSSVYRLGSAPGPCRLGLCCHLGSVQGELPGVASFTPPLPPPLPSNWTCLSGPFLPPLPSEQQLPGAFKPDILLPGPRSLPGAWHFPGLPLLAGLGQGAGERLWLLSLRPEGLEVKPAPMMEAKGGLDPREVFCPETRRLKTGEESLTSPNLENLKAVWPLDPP
How it was run: as §1

[13] = target: T8, ETS2 (Homo sapiens, UniProt P15036 1-469); details: protein: recombinant; tags: N-terminal GST; dsDNA, one strand shown
T8 sequence: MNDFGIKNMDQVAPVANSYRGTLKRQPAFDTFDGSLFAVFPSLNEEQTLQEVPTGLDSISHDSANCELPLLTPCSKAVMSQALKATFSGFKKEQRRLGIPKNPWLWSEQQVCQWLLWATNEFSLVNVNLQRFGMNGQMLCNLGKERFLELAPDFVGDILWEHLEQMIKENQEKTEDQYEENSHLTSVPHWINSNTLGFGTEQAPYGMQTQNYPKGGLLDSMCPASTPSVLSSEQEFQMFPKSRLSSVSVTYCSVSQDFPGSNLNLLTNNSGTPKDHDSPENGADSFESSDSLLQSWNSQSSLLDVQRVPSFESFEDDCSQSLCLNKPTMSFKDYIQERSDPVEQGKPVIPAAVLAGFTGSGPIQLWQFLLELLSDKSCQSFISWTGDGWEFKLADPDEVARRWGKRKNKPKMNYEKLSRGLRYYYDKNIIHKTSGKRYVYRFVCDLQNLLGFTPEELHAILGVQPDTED
How it was run: as §1

[14] = target: T9, SPDEF (Homo sapiens, UniProt O95238 1-335); details: protein: recombinant; tags: N-terminal GST; dsDNA, one strand shown
T9 sequence: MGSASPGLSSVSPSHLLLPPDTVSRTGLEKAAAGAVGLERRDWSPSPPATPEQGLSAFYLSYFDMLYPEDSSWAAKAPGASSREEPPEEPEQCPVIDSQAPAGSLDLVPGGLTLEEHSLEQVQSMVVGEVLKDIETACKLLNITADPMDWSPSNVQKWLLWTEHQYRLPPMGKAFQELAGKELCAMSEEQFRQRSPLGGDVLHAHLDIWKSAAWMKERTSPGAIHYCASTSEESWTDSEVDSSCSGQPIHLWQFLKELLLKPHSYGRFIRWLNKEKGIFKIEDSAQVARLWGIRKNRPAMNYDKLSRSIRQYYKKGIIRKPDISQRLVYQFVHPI
How it was run: as §1

[15] = target: T10, ETV7 (Homo sapiens, UniProt Q9Y603 1-341); details: protein: recombinant; tags: N-terminal GST; dsDNA, one strand shown
T10 sequence: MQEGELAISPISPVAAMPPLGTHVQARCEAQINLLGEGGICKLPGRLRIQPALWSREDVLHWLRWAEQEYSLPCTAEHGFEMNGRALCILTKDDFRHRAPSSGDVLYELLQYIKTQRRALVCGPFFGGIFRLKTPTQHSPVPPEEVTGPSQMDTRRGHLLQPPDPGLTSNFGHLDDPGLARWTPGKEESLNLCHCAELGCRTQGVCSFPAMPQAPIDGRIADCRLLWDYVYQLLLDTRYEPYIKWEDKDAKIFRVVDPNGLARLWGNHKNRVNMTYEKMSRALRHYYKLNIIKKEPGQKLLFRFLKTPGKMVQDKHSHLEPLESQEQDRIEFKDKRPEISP
How it was run: as §1

[16] = target: T11, ELF5 (Homo sapiens, UniProt Q9UKW6-2 1-255); details: protein: recombinant; tags: N-terminal GST; dsDNA, one strand shown
T11 sequence: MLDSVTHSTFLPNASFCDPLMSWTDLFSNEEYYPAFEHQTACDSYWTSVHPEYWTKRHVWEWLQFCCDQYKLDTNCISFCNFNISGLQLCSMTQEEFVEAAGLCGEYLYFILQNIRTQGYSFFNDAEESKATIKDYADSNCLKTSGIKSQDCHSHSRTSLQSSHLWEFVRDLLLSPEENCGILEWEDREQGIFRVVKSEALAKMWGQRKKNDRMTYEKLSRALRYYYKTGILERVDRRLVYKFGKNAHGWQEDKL
How it was run: as §1

[17] = target: T12, ETV3 (Homo sapiens, UniProt P41162-2 1-143); details: protein: recombinant; tags: N-terminal GST; dsDNA, one strand shown
T12 sequence: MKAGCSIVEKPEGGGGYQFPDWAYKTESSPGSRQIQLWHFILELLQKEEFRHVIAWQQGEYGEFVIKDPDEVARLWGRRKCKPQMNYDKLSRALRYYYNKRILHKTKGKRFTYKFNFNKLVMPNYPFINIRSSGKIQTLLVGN
How it was run: as §1

[18] = target: ETV6 (Homo sapiens, UniProt P41212 1-452); details: protein: recombinant; tags: N-terminal GST; dsDNA, one strand shown
Sequence of ETV6 (P41212 whole entry): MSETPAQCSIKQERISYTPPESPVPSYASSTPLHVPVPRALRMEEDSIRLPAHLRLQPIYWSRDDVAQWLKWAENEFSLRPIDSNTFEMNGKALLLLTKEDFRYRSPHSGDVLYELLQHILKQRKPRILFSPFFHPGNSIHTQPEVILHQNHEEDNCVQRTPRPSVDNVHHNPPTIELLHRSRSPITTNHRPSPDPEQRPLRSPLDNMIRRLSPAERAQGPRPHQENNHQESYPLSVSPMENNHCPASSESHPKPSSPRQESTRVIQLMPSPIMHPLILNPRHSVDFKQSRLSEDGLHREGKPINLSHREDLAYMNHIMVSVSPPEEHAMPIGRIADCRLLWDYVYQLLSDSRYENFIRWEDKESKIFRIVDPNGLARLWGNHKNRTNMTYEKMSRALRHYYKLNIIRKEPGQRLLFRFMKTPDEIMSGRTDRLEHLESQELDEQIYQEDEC
How it was run: as §1

GCTATT
binding signal [1]: 1.29 fold enrichment (6-mer frequency, TF over GST control) | binding signal [2]: 1.3 fold enrichment (6-mer frequency, TF over GST control) | binding signal [3]: 1.22 fold enrichment (6-mer frequency, TF over GST control) | binding signal [4]: 1.38 fold enrichment (6-mer frequency, TF over GST control) | binding signal [5]: 1.38 fold enrichment (6-mer frequency, TF over GST control) | binding signal [6]: 1.56 fold enrichment (6-mer frequency, TF over GST control) | binding signal [7]: 1.41 fold enrichment (6-mer frequency, TF over GST control) | binding signal [8]: 1.45 fold enrichment (6-mer frequency, TF over GST control) | binding signal [9]: 1.38 fold enrichment (6-mer frequency, TF over GST control) | binding signal [10]: 1.3 fold enrichment (6-mer frequency, TF over GST control) | binding signal [11]: 1.37 fold enrichment (6-mer frequency, TF over GST control) | binding signal [12]: 1.34 fold enrichment (6-mer frequency, TF over GST control) | binding signal [13]: 1.25 fold enrichment (6-mer frequency, TF over GST control) | binding signal [14]: 1.2 fold enrichment (6-mer frequency, TF over GST control) | binding signal [15]: 1.34 fold enrichment (6-mer frequency, TF over GST control) | binding signal [16]: 1.33 fold enrichment (6-mer frequency, TF over GST control) | binding signal [17]: 1.25 fold enrichment (6-mer frequency, TF over GST control) | binding signal [18]: 1.35 fold enrichment (6-mer frequency, TF over GST control)
